Measured values published in PubChem BioAssay (Tox21).
Inconclusive results are not listed. Calls of active or inactive are those of the source. Unless noted, the call rests on the fitted dose curve; in most records, active means well fitted curve in the direction sought with a large enough effect in the repeat runs; inconclusive means weak or mixed curves; inactive means no such curve, though single readings can be large; an effect the other way counts as inactive or inconclusive.

How the values were obtained:
[1] = qHTS assay to identify small molecule HDAC inhibitors - cell viability counter screen (AID 1259365); further: series mostly up to about 92 µM; nearly all actives have a fitted effect of over 50% in size
Method in brief: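 Viability readout: CellTiter-Glo luminescence. Wild-type HCT-116 cells, 2hr compound treatment following overnight attachment at 37 C.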

[2] = qHTS assay to identify small molecule agonists of the sonic hedgehog signaling (Shh) pathway - cell viability counter screen (AID 1259366); further: nearly all actives have a fitted effect of over 50% in size
Method in brief: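 Viability measured fluorometrically (CellTiter-Fluor, 1hr, 37C) in 3T3 Gli1-Luc reporter cells after 23hr compound exposure within a 24hr incubation at 37C/5% CO2.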

[3] = qHTS assay to identify small molecule antagonists of the sonic hedgehog signaling (Shh) pathway - cell viability counter screen (AID 1259367); further: nearly all actives have a fitted effect of over 55% in size
Method in brief: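 Using CellTiter-Fluor, viability of Gli1-Luc reporter 3T3 cells is read by fluorescence in the wells used for the Shh luciferase assay. Treatment lasts 23 hr with conditioned medium, then reagent 1 hr at 37C.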

[4] = qHTS assay to identify small molecule agonists of the sonic hedgehog signaling (Shh) pathway (AID 1259368; calls by dose curve;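 further: NIH/3T3-derived 3T3Gli1-Luc cells carrying a stable Gli1-driven firefly luciferase reporter; series mostly up to about 92 µM; nearly all actives have a fitted effect of over 15% in size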)
Method in brief: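 Luminescent signal was taken as a measure of Gli1-controlled luciferase expression in stably transfected NIH/3T3-derived cells that had been treated for 24 hr with compounds delivered in DMSO.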

[5] = qHTS assay to identify small molecule antagonists of the sonic hedgehog signaling (Shh) pathway (AID 1259369; calls by dose curve; further: nearly all actives have a fitted effect of over 45% in size)
Method in brief: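 Screening used 3T3Gli1-Luc cells at 2,000 per well, compounds delivered in DMSO, and conditioned medium as agonist stimulus; plates incubated 24hr at 37 C and 5% CO2 before a 30min luciferase step.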

[6] = target: Estrogen receptor beta (Homo sapiens) (UniProt Q92731); experiment: qHTS assay to identify small molecule antagonists of the estrogen receptor beta (ER-beta) signaling pathway (AID 1259378; active means well fitted inhibition curve with a large enough effect in the signal ratio in the repeat runs, not every such curve was filed as active; the % refers to the signal ratio)
Method in brief: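 Antagonist mode: compounds added to beta-lactamase reporter HEK293T ER-beta-UAS cells stimulated with E2 (1nM final), 16 hr at 37C. LiveBLAzer B/G FRET substrate, 2 hours room temperature, fluorescence read-out.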

[7] = qHTS assay to identify small molecule agonists of the androgen receptor (AR) signaling pathway in the presence of an antagonist - cell viability counter screen (AID 1259379);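 further: MDA-kb2 human breast cancer cells carrying an MMTV luciferase reporter; series mostly up to about 92 µM; nearly all actives have a fitted effect of over 25% in size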
Method in brief: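 In MDA-kb2 cells (human breast carcinoma, MMTV-luciferase), compounds at 15 concentrations plus 3.0uM nilutamide; 16 hr, 37C, 0% CO2; CellTiter-Fluor fluorescence read for viability.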

[8] = qHTS assay to identify small molecule agonists of the estrogen receptor beta (ER-beta) signaling pathway - cell viability counter screen (AID 1259380); further: nearly all actives have a fitted effect of over 30% in size
Method in brief: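 Viability of ER-beta-UAS-bla HEK293T cells was determined by CellTiter-Glo luminescence following 16 hr treatment with test compounds at 37C.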

[9] = qHTS assay to identify small molecule antagonists of the estrogen receptor beta (ER-beta) signaling pathway - cell viability counter screen (AID 1259382);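 further: HEK293T cells carrying ER-beta-UAS-bla reporter stimulated with estradiol; series mostly up to about 92 µM; nearly all actives have a fitted effect of over 55% in size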
Method in brief: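 Tox21 10K library tested in qHTS format on ER-beta-bla HEK293T cells stimulated with 1nM E2; 16 hr treatment at 37C. Same-well CellTiter-Glo luminescence served as the cell viability measure.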

[10] = target: Estrogen receptor (Homo sapiens) (UniProt P03372); experiment: qHTS assay to identify small molecule agonists of the estrogen receptor alpha (ER-alpha) signaling pathway in the presence of an antagonist (AID 1259383; calls by dose curve; further: top concentration of the series differs between compounds; nearly all actives have a fitted effect of over 15% in size)
Method in brief: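 In VM7Luc4E2 cells, 4,000 per well, compounds at 15 concentrations were co-incubated 22hr at 37C with 10.0nM final ICI-182,780. Luminescence from the stably transfected 4×ERE-luciferase reporter was recorded 30min after ONE-Glo addition.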

[11] = qHTS assay to identify small molecule agonists or antagonists of the thyroid stimulating hormone receptor (TSHR) signaling pathway - wild type cell line counter screen (AID 1259384; calls by dose curve)
Method in brief: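 Counter screen in untransfected Hek293: compounds (15-point titration, triplicate) plus phosphodiesterase inhibitor Ro20-1724 added after 18 h plating; 30 min RT. Intracellular cAMP via competitive d2/cryptate immunoassay, 1 h incubation.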

[12] = target: Thyrotropin receptor (Homo sapiens) (UniProt P16473); experiment: qHTS assay to identify small molecule antagonists of the thyroid stimulating hormone receptor (TSHR) signaling pathway (AID 1259385; calls by dose curve; further: nearly all actives have a fitted effect of over 20% in size)
Method in brief: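 Antagonist mode: compound-treated TSHR-expressing HEK293 cells were stimulated with 1.5 ng/mL TSH (final) in presence of Ro20-1724 for 30 min at RT. HTRF cAMP detection after 1 h; each compound tested at 15 concentrations, triplicate.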

[13] = qHTS assay to identify small molecule agonists of the estrogen receptor alpha (ER-alpha) signaling pathway in the presence of an antagonist - cell viability counter screen (AID 1259386);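 further: series mostly up to about 92 µM; cells exposed to compounds for 22 h at 37 °C before the viability read; nearly all actives have a fitted effect of over 30% in size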
Method in brief: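 Fluorescent CellTiter-Fluor viability signal from VM7Luc4E2 cells, with the reagent added during the final hour of a 22hr compound exposure at 37C in the presence of 10.0nM ICI-182,780.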

[14] = target: Progesterone receptor (Homo sapiens) (UniProt P06401); experiment: qHTS assay to identify small molecule agonists of the progesterone receptor (PR) signaling pathway (AID 1346784; calls by dose curve; further: nearly all actives have a fitted effect of over 30% in size)
Method in brief: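 Agonist mode, quantitative HTS format in a HEK 293T line expressing a UAS-controlled beta-lactamase reporter; 16 hr compound exposure at 37C in 2% charcoal-stripped FBS, then LiveBLAzer B/G FRET fluorescence.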

[15] = target: Progesterone receptor (Homo sapiens) (UniProt P06401); experiment: qHTS assay to identify small molecule antagonists of the progesterone receptor (PR) signaling pathway (AID 1346795; active means well fitted inhibition curve with a large enough effect in the signal ratio in the repeat runs, not every such curve was filed as active; the % refers to the signal ratio)
Method in brief: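 HEK293T PR-UAS-bla reporter cells in charcoal-stripped serum (2%) received compound after a 6 hr settling period, followed by R5020 agonist at 1 nM final; 16 hr incubation preceded the FRET substrate step and fluorescence measurement.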

[16] = qHTS assay to identify small molecule antagonists of the progesterone receptor (PR) signaling pathway - cell viability counter screen (AID 1346798); further: series mostly up to about 92 µM; nearly all actives have a fitted effect of over 50% in size
Method in brief: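 Same-well multiplex: after 16 hr at 37C with compound and R5020 stimulation, HEK293T cells carrying a UAS-bla reporter received LiveBLAzer substrate (2 hr RT), then CellTiter-Glo (30 min RT) for luminescent viability.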

[17] = qHTS assay to identify small molecule agonists of the progesterone receptor (PR) signaling pathway - cell viability counter screen (AID 1346799; calls by dose curve; further: nearly all actives have a fitted effect of over 45% in size)
Method in brief: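 Counter screen for cytotoxicity: compound-treated PR-UAS-bla HEK293T cells (16 hr, 37C, 5% CO2) were assayed with CellTiter-Glo, luminescence measured after 30 min at room temperature.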

[18] = qHTS assay to identify small molecule antagonists of the TGF-beta/Smad signaling pathway - cell viability counter screen (AID 1346824); further: nearly all actives have a fitted effect of over 50% in size
Method in brief: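 Cytotoxicity counter-screen run in the same wells as the beta-lactamase Smad reporter read: CellTiter-Glo luminescence after 30 min at room temperature. HEK 293T SBE-bla cells had 5 hr compound exposure at 37 C with TGF-beta1 (0.25 ng/mL stock).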

[19] = target: Androgen receptor (Homo sapiens) (UniProt P10275); experiment: qHTS assay to identify small molecule agonists of the androgen receptor (AR) signaling pathway in the presence of an antagonist (AID 1259381; calls by dose curve; further: nearly all actives have a fitted effect of over 15% in size)
Method in brief: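 Here, 15-concentration compound series were pin-transferred onto MDA-kb2 MMTV-luciferase cells already dosed with nilutamide (3.0uM final). After 16hr at 37C, ONE-Glo was added and luminescence read 30min later at room temperature.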

Measured: Potency

Sequence of Estrogen receptor beta (Homo sapiens) (Q92731 whole entry, looked up): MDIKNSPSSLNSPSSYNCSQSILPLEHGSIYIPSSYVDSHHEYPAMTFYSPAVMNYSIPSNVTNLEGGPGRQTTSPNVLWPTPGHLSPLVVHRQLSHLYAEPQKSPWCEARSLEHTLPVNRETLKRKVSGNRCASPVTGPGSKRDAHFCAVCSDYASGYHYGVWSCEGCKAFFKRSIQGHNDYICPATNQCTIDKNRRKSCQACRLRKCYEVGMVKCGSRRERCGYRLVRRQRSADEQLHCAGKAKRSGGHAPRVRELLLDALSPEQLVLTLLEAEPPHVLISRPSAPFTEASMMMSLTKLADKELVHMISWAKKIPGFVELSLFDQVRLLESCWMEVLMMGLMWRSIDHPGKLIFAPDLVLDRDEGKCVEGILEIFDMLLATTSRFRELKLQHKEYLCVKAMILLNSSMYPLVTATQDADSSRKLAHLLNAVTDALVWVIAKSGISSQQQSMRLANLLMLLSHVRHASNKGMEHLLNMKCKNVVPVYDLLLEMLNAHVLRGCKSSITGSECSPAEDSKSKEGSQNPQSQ
Sequence of Estrogen receptor (Homo sapiens) (P03372 whole entry, looked up): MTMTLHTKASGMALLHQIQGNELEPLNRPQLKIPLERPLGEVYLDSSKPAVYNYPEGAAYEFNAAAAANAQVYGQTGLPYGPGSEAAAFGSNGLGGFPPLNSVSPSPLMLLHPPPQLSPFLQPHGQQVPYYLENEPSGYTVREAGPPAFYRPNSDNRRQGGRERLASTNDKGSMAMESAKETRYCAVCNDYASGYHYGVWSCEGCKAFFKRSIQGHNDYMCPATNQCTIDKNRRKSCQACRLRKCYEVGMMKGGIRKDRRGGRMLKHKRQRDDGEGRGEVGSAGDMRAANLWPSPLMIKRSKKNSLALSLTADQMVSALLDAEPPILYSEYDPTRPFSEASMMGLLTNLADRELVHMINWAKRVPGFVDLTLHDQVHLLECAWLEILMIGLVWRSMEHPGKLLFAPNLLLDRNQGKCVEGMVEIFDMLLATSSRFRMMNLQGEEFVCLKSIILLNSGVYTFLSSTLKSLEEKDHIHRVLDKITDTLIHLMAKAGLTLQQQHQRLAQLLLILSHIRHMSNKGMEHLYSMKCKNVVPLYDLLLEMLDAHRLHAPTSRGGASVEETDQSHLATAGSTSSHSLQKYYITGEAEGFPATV
Sequence of Thyrotropin receptor (Homo sapiens) (P16473 whole entry, looked up): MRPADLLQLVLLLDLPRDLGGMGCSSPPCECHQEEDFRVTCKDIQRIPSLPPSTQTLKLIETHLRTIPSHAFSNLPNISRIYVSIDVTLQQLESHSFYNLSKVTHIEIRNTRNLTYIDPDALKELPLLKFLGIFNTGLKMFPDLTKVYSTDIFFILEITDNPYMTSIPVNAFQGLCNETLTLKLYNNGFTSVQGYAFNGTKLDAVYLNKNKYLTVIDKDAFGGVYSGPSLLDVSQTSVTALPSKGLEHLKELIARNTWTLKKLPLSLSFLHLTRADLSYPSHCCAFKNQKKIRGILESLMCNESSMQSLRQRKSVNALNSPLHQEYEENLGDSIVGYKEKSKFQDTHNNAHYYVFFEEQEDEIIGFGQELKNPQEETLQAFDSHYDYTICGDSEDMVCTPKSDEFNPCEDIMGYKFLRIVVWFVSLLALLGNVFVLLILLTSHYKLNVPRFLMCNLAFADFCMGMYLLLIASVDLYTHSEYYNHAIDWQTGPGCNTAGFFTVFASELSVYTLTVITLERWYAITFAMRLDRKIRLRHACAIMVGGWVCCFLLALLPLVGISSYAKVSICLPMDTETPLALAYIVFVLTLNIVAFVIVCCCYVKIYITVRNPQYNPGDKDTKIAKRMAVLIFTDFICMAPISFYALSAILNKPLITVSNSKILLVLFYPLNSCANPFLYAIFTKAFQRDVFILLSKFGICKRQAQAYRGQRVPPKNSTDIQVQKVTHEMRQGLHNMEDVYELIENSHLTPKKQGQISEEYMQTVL
Sequence of Progesterone receptor (Homo sapiens) (P06401 whole entry, looked up): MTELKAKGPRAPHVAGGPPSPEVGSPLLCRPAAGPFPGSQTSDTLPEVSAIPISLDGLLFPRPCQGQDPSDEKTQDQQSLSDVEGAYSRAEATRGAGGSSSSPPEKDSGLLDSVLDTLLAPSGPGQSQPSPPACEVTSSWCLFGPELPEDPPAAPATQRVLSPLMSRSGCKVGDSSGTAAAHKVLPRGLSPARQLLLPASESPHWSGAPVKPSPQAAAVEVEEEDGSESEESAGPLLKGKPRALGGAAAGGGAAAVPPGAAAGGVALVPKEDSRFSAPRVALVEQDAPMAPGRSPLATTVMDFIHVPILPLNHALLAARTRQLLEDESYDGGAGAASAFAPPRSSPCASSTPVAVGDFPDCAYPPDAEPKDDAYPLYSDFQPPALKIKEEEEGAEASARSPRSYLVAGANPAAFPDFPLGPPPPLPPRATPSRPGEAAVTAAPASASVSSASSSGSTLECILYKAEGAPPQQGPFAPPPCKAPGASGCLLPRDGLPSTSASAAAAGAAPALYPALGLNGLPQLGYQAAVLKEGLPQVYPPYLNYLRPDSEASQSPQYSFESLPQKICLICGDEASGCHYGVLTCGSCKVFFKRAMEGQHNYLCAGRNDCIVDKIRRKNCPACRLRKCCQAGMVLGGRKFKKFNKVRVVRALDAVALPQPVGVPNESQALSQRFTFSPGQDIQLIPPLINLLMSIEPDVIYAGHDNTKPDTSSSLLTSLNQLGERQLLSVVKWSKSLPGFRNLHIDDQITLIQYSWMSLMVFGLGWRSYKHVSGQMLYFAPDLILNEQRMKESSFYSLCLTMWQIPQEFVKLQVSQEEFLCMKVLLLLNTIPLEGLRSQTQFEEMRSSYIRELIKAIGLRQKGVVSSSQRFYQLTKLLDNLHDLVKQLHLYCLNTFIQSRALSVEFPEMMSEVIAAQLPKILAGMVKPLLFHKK
Sequence of Androgen receptor (Homo sapiens) (P10275 whole entry, looked up): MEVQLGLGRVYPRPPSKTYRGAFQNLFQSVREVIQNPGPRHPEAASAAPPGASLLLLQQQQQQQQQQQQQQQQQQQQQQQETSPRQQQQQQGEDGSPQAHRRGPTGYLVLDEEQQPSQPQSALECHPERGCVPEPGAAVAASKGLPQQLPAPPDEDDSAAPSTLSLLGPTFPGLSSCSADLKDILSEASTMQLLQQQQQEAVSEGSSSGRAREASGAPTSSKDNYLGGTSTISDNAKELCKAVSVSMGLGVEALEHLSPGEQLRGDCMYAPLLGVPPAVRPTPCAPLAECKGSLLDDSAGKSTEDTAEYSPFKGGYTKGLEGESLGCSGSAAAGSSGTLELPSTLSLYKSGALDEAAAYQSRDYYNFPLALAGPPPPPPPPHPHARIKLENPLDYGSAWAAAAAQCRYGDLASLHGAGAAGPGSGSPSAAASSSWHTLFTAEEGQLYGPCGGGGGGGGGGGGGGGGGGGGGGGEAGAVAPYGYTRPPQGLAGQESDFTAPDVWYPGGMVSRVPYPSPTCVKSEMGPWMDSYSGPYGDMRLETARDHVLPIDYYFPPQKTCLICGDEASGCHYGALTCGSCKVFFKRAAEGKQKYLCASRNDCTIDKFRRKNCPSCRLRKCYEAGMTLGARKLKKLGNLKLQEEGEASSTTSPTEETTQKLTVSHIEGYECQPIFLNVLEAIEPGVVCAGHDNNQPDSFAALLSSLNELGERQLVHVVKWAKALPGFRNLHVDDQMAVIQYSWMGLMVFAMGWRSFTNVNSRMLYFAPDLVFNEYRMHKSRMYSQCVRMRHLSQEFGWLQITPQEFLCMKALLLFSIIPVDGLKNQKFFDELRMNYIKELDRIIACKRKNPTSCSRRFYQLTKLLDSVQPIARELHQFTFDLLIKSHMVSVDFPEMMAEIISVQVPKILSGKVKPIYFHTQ

CN(C)c1ccncc1
not listed: [19]
inactive: all other assays above

CCCC(=O)C(CC)Sc1ccoc1C (stereo not given)
inactive: all assays above

CCCCCCC(=O)c1ccccc1
not listed: [9] | [10] | [15] | [19]
inactive: all other assays above

CC(C)OCCO
not listed: [10] | [14] | [17] | [19]
inactive: all other assays above

CCCCCCCCC1CO1 (stereo not given)
not listed: [10] | [15] | [17]
inactive: all other assays above

CCCCCCCCS(=O)(=O)O
not listed: [9] | [10] | [14] | [19]
inactive: all other assays above

CCC(C)SSC(C)CC (stereo not given)
not listed: [17] | [19]
inactive: all other assays above
